Bioassay records as filed in PubChem BioAssay.
Hits are enriched below; roughly 4.2% of the tested compounds scored in any of these assays.
tim23-1 inh: tim23-1 yeast growth inhibition; inhibition, % at 20 µM; hit rate 1.3% among 330,000; AID 463212; S. cerevisiae tim23-1 growth, BacTiter-Glo luminescence, 24 h;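 active = growth inhibition of the mutant yeast at or above 50%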;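 note: temperature-sensitive mutant grown at 25 °C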
tim10-1 inh: growth inhibitors of tim10-1 mutant yeast. S. cerevisiae tim10-1 ts strain growth, BacTiter-Glo, 24 h. inhibition, % at 20 µM. hit rate 2.2% among 330,000;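 active = inhibition of at least 40%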;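 note: mutant grown at 25 °C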
NLRP3 yeast inh: inhibitors of NALP3 inflammasome in yeast; hit rate 0.39% among 330,000; Yeast reconstituted NLRP3/ASC/caspase-1, beta-gal luminescence, 24 h; inhibition, % at 10 µM;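 active = inhibition of 50% or more; inactive = inhibition below 50%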
NALP1 inh: inhibitors of NALP1 inflammasome in yeast; S. cerevisiae NALP1/ASC/caspase-1 growth, X-gal OD620, 72 h; inhibition, % at 10 µM; hit rate 0.61% among 280,000; AID 2071; in the data active = inhibition mostly above about 24%, no sharp cut-off; inactive = mostly below about 32%
TIM10 inh: growth inhibitors of TIM10 yeast strain. S. cerevisiae TIM10 strain growth, BacTiter-Glo luminescence, 24 h. inhibition, % at 10 µM. hit rate 1.4% among 330,000. AID 463195;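 active = inhibition of 40% or more at the single tested concentration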;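 note: wild-type TIM10 isogenic control strain grown at permissive 25 °C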
V-ATPase pHluor: yeast V-ATPase proton transport regulation by pHLuorin | response, % at 10 µM | S. cerevisiae, pHLuorin cytosolic pH fluorescence | hit rate 0.37% among 350,000 | AID 504577; in the data active = response mostly above about 7.3%, no sharp cut-off; inactive = mostly below about 5.4%; note: actives read high
Large screens that a line does not name were inactive.

COc1cc(OC)cc(C(=O)NNC(=O)NC2CCCCC2)c1	none
CCN(Cc1ccccc1)Cc1ccc(OCc2ccccc2)cc1	NALP1 inh 37.9
CCOc1ccc(S(=O)(=O)N2CCCC2)c2ccccc12	none (no result: tim23-1 inh, tim10-1 inh, NLRP3 yeast inh, NALP1 inh, TIM10 inh)
CCOC(=O)c1ccccc1NS(=O)(=O)c1ccc(OCC)cc1	NALP1 inh 30
Cc1cc(C)c(OC2(c3ccccc3)OC(=O)c3ccccc32)c(C)c1 (stereo unspecified)	V-ATPase pHluor 19
Cc1ccc(NC(=O)Nc2ccc(F)c(Cl)c2)cc1	none
Clc1ccc(C2CSc3c4ncnc-4ncn32)cc1 (stereo unspecified)	NALP1 inh 39.5
COc1cc(OC)cc(C(=O)NC2=NCCS2)c1	none
COc1ccc(Cc2noc(CN(C)CCN3CCc4ccccc4C3)n2)cc1OC	NALP1 inh 28.9
O=C(CCCOc1ccccc1)N1CCCCC1	NALP1 inh 32.6
CN1CCCC2(CCCN(Cc3nc(Cc4cccc(C(F)(F)F)c4)no3)C2)C1 (stereo unspecified)	none
OC(CNCCC1C=Nc2ccccc21)Cn1c2ccc(Cl)cc2c2cc(Cl)ccc21 (stereo unspecified)	NALP1 inh 101.1 (no result: tim23-1 inh, tim10-1 inh, NLRP3 yeast inh, TIM10 inh)
CCn1c(-c2ccccc2)c[nH]c1=S	none (no result: V-ATPase pHluor)
Cc1cnc(C(=O)OCC(=O)NC(=O)NC(C)C)cn1	none
CC(=O)Nc1ccc(NC(=O)c2nc(S(=O)(=O)Cc3ccccc3)ncc2Cl)cc1	none
O=C(NC(=S)NC1CCS(=O)(=O)C1)c1cccs1 (stereo unspecified)	none
Cc1[nH]nc(N)c1N=Nc1ccc(Br)cc1	none (no result: V-ATPase pHluor)
CCN1/C(=C\C(C)=O)Sc2ccc(OC)cc21	none
Cc1nc2ccccc2c(=O)n1/N=C/c1ccccn1	none
O/N=C/c1ccc(-c2ccccc2OC(F)(F)F)o1	NALP1 inh 36
CCC(C)NS(=O)(=O)c1ccc(OCC(=O)Nc2ccc3c(c2)OCO3)cc1 (stereo unspecified)	NALP1 inh 41.3
c1ccc(CNc2ncnc3scc(-c4cccs4)c23)nc1	none
O=C(CSc1ccc(Cl)cc1)Nc1ccccc1	none (no result: tim23-1 inh, tim10-1 inh, NLRP3 yeast inh, NALP1 inh, TIM10 inh)
Cc1nn(CCCC(=O)NCc2ccccc2)c(=O)c2nccn12	none
O=C(Cn1ncc2c1-c1ccccc1OC2)Nc1cccc(Cl)c1	NALP1 inh 38
Cc1nnc(SCC(=O)O)o1	NALP1 inh 25.9
COc1ccccc1/C=N/NC(=O)c1nnn(-c2nonc2N)c1-c1cccs1	NALP1 inh 37.0
O=C(NC1CCN(C(=O)Nc2cccc(Cl)c2)CC1)C1CCCCC1	V-ATPase pHluor 15
CCOc1ccc(S(=O)(=O)NCCC(=O)NCC(c2cccs2)N(C)C)cc1 (stereo unspecified)	none (no result: NALP1 inh)
CCOC(=O)c1cn(CC(=O)Nc2cccc(F)c2)nn1	NALP1 inh 21 (no result: V-ATPase pHluor)
COc1cccc(-c2nnc3sc(C4CCCCC4)nn23)c1	NALP1 inh 36.8
CCOC(=O)C1CCN(S(=O)(=O)c2ccc3[nH]c(=O)oc3c2)CC1	NALP1 inh 40.3
CC1CCCCC12NC(=O)N(CC(=O)Nc1ccccc1F)C2=O (stereo unspecified)	none (no result: NALP1 inh)
CCc1ccccc1OCCCN1CCCC1	none
CC(C)c1ccc(NC(=O)C2CCCCC2C(=O)O)cc1 (stereo unspecified)	V-ATPase pHluor 14.1
Cc1cc(C)n2nc3ccccc3c2n1	NALP1 inh 24.8
c1ccc(CNc2nc(CN3CCOCC3)nc3scc(-c4ccccc4)c23)cc1	none
Cc1nn(-c2ccccc2)c(N2CCCC2)c1/C=C1\N=C(c2ccc(F)cc2)OC1=O	none
CC(C)c1nc(N2CCN(C(=O)c3ccccc3)CC2)c(C#N)c2c1COC(C)(C)C2	none
Cc1nn(Cc2ccc(Cl)cc2Cl)c(C)c1NC(=O)c1ccc(COc2cc(Cl)ccc2Cl)o1	none
CN(CCc1ccccn1)C(=O)Nc1ccc(Cl)cc1	none
Cc1cccc(Cn2c(C(C)(C)C)cc3cccnc32)c1	NALP1 inh 48.2
CCOc1cc(CNc2ccccc2)cc(Br)c1OCc1ccc(F)cc1	NALP1 inh 43
Cc1ccc(OCCCCNC2CCCCC2)c(C)c1	NALP1 inh 44.4
Cc1cc(C(=O)NNS(=O)(=O)c2ccc(F)cc2)nn1C(C)(C)C	none
CN(Cc1ccno1)Cc1cn(Cc2ccccc2)nc1-c1ccc2c(c1)OCO2	NALP1 inh 29.4
O=S(=O)(Cc1cc(N2CCOCC2)nc(-c2ccccn2)n1)c1ccccc1	NALP1 inh 22.0
COC(=O)CN1C(=O)N/C(=C/c2ccc(OC)cc2)C1=O	none
CCOc1ccc2c(c1)C(c1cccs1)=NNC(c1cccnc1)=N2	NALP1 inh 29.9
CNc1nc(C)c(C#N)c(-c2ccccc2)c1C(C)=O	none
Cc1ccccc1C(=O)NC1CCN(CC(=O)Nc2c(C)cccc2C)CC1	none
O=c1[nH]c(CN2CCOCC2)nc2ccccc12	NALP1 inh 24
O=S(=O)(c1cccc2cccnc12)n1cnc2ccccc21	none
O=[N+]([O-])c1ccc(NCc2ccc(Cl)cc2)nc1	none
CC(C)(C)c1cc(C(=O)O)c(CN2CCCCC2)o1	NALP1 inh 38
O=C1CN=C(Nc2ccccc2Cl)N1c1ccccc1	NALP1 inh 33.8
CCOC(=O)c1[nH]c2ccccc2c1NC(=O)c1ccc2c(c1)OCO2	NALP1 inh 40
N#Cc1cccc(NC(=O)Cn2cnc(S(=O)(=O)N3CCCCC3)c2)c1	none
C=CCN(CC=C)C(=S)NC(=O)c1ccc(-c2ccccc2)cc1	NALP1 inh 38.9
COc1ccc2c(c1OC)C(=O)OC2Nc1nc(-c2ccc(-c3ccccc3)cc2)cs1 (stereo unspecified)	NALP1 inh 58.1
Cc1cc(S(=O)(=O)Nc2cc(C)c(O)c(C)c2)c(C)s1	NALP1 inh 40.0
COc1ccc(C(=O)NCCc2nnc(SCc3nc4ccccc4c(=O)[nH]3)n2C)cc1	none
Cc1c(O)nc(SCC(=O)Nc2nccs2)n(-c2ccccc2F)c1=O	NALP1 inh 40.6
Cn1c(=O)c2c(nc(Oc3ccccc3Cl)n2C)n(C)c1=O	none (no result: tim23-1 inh, tim10-1 inh, NLRP3 yeast inh, TIM10 inh)
Cc1cc(C)n(CC(O)Cn2ccc3ccccc32)n1 (stereo unspecified)	none
CCOc1ccc(-c2c(C(=O)N/N=C/c3cccc(Br)c3)nnn2-c2nonc2N)cc1	NALP1 inh 37.2
O=c1c([N+](=O)[O-])c(N2CCCCC2)c2ccccc2n1-c1ccccc1	NALP1 inh 36.4
COc1ccccc1CNC(=O)Cc1c[nH]c2ccccc12	V-ATPase pHluor 13
COc1ccc(OC)c(-n2cnc3cc(C(=O)NCCCN4CCOCC4)ccc32)c1	NALP1 inh 23
Cc1ccc(OCC(=O)O/N=C(\N)c2ccccn2)cc1	none
Brc1ccc2c(c1)C(c1cccs1)=NNC(c1cccnc1)=N2	none
COc1ccc(C2CC(c3ccc(Br)cc3)=NN2C(=O)CSC2=NN3CCCC(=O)N=C3S2)cc1 (stereo unspecified)	none
